KB-3-1 cytotox: kills parental KB-3-1 adenocarcinoma cells. Potency, µM (titrated, usually from 46.1 µM), most hits filed as cytotoxic. KB-3-1 viability, CellTiter-Glo ATP luminescence, 72 h. 400,000 compounds, 1.4% hits; also: % is scaled to controls: 0 for no effect and ±100 for the full control effect; nearly all actives have a fitted effect of over 60% in size
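Cells are dispensed, compounds pinned in, plates held at 37 °C for 72 h, then CellTiter-Glo is added and luminescence read after 10 minutes. Cell line: parental KB-3-1 in phenol-red-free DMEM, 10% FBS.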
SW480 rereplic: induces DNA re-replication in SW480 colon adenocarcinoma cells; 340,000 compounds, 1.8% hits; SW480 DNA re-replication, Hoechst DNA content imaging, 48 h; Potency, µM (series often up to 46.1 µM), for inactives: top-dose re-replication activation, hits mostly activators; also: % of control where 0% means no effect; nearly all actives have a fitted effect of over 55% in size
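First, 250 cells per well were seeded. Next, compound or vehicle (23 nL) was pinned in, plates sat 48 hr at 37 C. Finally Hoechst was added for 40 min before fluorescence scanning.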
MCF10A rereplic: DNA re-replication induction in MCF 10a cells; MCF 10A DNA re-replication, Hoechst nuclear intensity, 48 h; Potency, µM (titrated, usually from 46.1 µM), for inactives: at the highest dose activity, positive = re-replication, hits mostly activators; 350,000 compounds, 2.9% hits; also: % of control where 0% means no effect; nearly all actives have a fitted effect of over 50% in size
HT1080NT lethal: kills 2HG-producing HT-1080-NT fibrosarcoma cells. HT-1080-NT fibrosarcoma viability, CellTiter-Glo ATP luminescence, 48 h. Potency, µM (doses to about 46.1 µM), inactives show top-dose activity, negative = less viability, hits mostly cytotoxic. 360,000 compounds, 1.6% hits;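 also: NT is the 2HG producing partner of a matched IDH1 knockdown line; 0% = DMSO-treated cells and -100% = media-only wells without cells; nearly all actives have a fitted effect of over 55% in size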
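Viability of the 2HG-overproducing fibrosarcoma line after 48 hours of compound exposure at 37 degrees C was determined by luminescence with CellTiter-Glo, and concentration-effect curves were then fitted and categorized.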
HT1080 IDH1KD tx: toxicity to HT-1080 IDH1 knockdown cells (counter line). HT-1080 IDH1 knockdown viability, ATP luminescence, 48 h. AID 686971. 360,000 compounds, 2% hits. Potency, µM (highest dose often 46.1 µM), inactives show at the top dose activity, negative = toxicity, actives largely listed as cytotoxic;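 also: 0% = DMSO wells and -100% = cell-free medium wells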
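Luminescent ATP read-out (CellTiter-Glo, 10 min at room temperature) after 48 h compound exposure at 37 °C gave viability of IDH1-knockdown HT-1080 cells. Activity was normalised to DMSO and cell-free wells, then fitted as concentration-response curves.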
KB-V1 MDR tox: KB-V1 MDR subline cytotoxicity; KB-V1 MDR cells viability, CellTiter-Glo, 72 h; Potency, µM (titrated, usually from 46.1 µM), hits mostly cytotoxic; 400,000 compounds, 3.4% hits; also: % is scaled to controls: 0 for no effect and ±100 for the full control effect; nearly all actives have a fitted effect of over 60% in size
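Cells of the MDR subline KB-V1 are plated, dosed with compound at multiple concentrations, and incubated 72 h at 37 degrees C; CellTiter-Glo is then added and luminescence read after 10 min.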
* = called active by the depositor; i = inactive; ? = inconclusive; · = no result shown. Sampled rows, rich in hits. Any-hit rate of the full collection: about 8%. Calls follow the shape of the dose curve; as a rule, active = well fitted curve in the direction sought with a large enough effect; inconclusive = small, poorly fitted or top-dose-only effect, or another doubt; inactive = no such curve, though single readings can be large; an effect the other way counts as inactive or inconclusive. Potency is read from the fitted curve at half-maximal effect.

SMILES | KB-3-1 cytotox | SW480 rereplic | MCF10A rereplic | HT1080NT lethal | HT1080 IDH1KD tx | KB-V1 MDR tox
Cc1cc(C)cc(NC(=O)C(c2ccccc2)N2CCN(CC(=O)NC3CC3)CC2)c1 (centres undefined) | i | 4% | 4% | -7% | -3% | 16µM*
CCOc1ccc(C2CC(=O)Nc3nc(SCc4ccccc4C)[nH]c(=O)c32)cc1OC (centres undefined) | i | · | · | · | · | i
OCCN(Cc1cccnc1)Cc1ccccn1 | i | 17% | 14% | 6% | -17% | 10µM*
CCOC(=O)N1CCN(S(=O)(=O)c2ccc(F)c(C(=O)Nc3cccc(Cl)c3C)c2)CC1 | i | -119% | 11% | -8% | -18% | 3.3µM*
CCOC(=O)c1ccc(NC(=O)c2c(-c3c(F)cccc3Cl)noc2C)cc1 | ? | · | · | · | · | i
O=c1c2oc3ccccc3c2n(Cc2cccc(F)c2)c(=O)n1Cc1ccco1 | i | · | · | · | · | i
COC(=O)c1c(-c2cccs2)csc1NC(=O)c1cc(OC)cc(OC)c1 | i | · | · | · | · | i
CCn1c(O)c(/C=N/N=C/c2ccccc2)c2ccc(C3=NNC(=O)CC3)cc21 | ? | 20% | 16µM* | -11% | ? | ?
O=C1c2cnc3nc(SCc4ccc(Cl)cc4)nn3c2CC2c3ccccc3CCN12 (centres undefined) | i | ? | 3.3µM* | 13% | 4% | i
Oc1oc(-c2ccco2)nc1C=Nc1cccc(Cl)c1 | i | ? | -3% | 2% | 3% | i
O=C(COC(=O)c1cccc(F)c1)NC(=O)NC1CCCC1 | i | -4% | -3% | 6% | 1% | ?
CN1C2=CC=CC=CC2=[N+](C)C12C([N+](=O)[O-])=CC(=[N+]([O-])[O-])C=C2[N+](=O)[O-] (centres undefined) | i | 0.65µM* | ? | ? | 2.1µM* | i
COc1ccc(-c2nc(CN3CCC(C(=O)N4CCOCC4)CC3)c(C)o2)cc1OC | ? | 0% | 1% | -1% | 13% | i
CCOc1ccccc1CNC(=O)c1cc2c(=O)n(Cc3ccccc3)ccc2nc1C | i | · | · | · | · | i
Cc1ccc(C)c(CSc2nnc([C@@H](N)C(C)C)o2)c1 | i | -4% | 1% | -9% | -9% | 15µM*
CCn1c(=O)c2ccccc2n2c(SCC(=O)N3CCc4ccccc4C3)nnc12 | i | 4% | -5% | 2% | 11% | i
CO[C@H]1/C=C\O[C@@]2(C)Oc3c(C)c(O)c4c(O)c(c(C=NN5CCN(C6CCCC6)CC5)c(O)c4c3C2=O)NC(=O)C(C)=CC=C[C@H](C)[C@H](O)[C@@H](C)[C@@H](O)[C@@H](C)[C@H](OC(C)=O)[C@H]1C | i | · | · | · | · | i
O=C(CCCSc1ccccc1)Nc1ccc(Cl)c(S(=O)(=O)N2CCOCC2)c1 | ? | 3% | 14% | 1% | -18% | 2.6µM*
N=c1c(S(=O)(=O)c2ccc(Cl)cc2)cc2c(=O)n3ccccc3nc2n1CCN1CCOCC1 | i | 12% | 22% | 12% | 2% | 13µM*
CC(C)n1cc(NC(=O)c2cc(-c3ccccc3)on2)cn1 | ? | 5.2µM* | 3.7µM* | 16µM* | 8.2µM* | 4.1µM*
O=C(CNC(=O)c1ccco1)N=Nc1c(O)n(CCc2ccccc2)c2ccccc12 | 1.3µM* | 1.8µM* | ? | 4.1µM* | 1.8µM* | 3.7µM*
CC(=O)c1ccc(N2C(=O)N(Cc3cccc(C(F)(F)F)c3)c3ccccc3S2(=O)=O)cc1 | ? | · | · | · | · | i
CCn1c(SC/C=C/c2ccccc2)nnc1-c1cccs1 | i | -4% | ? | -1% | 0% | 13µM*
COc1ccc(NS(=O)(=O)c2ccc(SC)cc2)c(OC)c1 | i | 0% | 11% | -16% | -17% | 18µM*
